Laboratory results as given in PubChem BioAssay (NCATS).
Where “and” joins values, the source holds several entries; their conditions need not be identical. Equal values may be shown once. Results filed as inconclusive are left out. Calls of active or inactive are those of the source. Unless noted, the call rests on the fitted dose curve; in most records, active means well fitted curve in either direction with a large enough effect (not every such curve was filed as active); inconclusive means small, poorly fitted or top-dose-only effect, or another doubt; inactive means flat fitted curve, though single readings scatter.

Experiments:
[1] = molecular target: Lysosomal acid glucosylceramidase (Homo sapiens) (UniProt P04062); experiment: Glucocerebrosidase-p2 (AID 348; in the data active means potency below about 10 µM; further: potency means the concentration at half of the fitted maximal effect); conditions: purified GBA, blue fluorogenic substrate, 40 min
Procedure, shortened: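 Compounds titrated from 0.6 nM upwards against 0.2 nM enzyme in pH 5.9 citric acid/KH2PO4, taurocholate, tween-20; blue fluorogenic substrate 80 uM, 40 min room temperature, stopped and read Ex 365/Em 440 for AC50.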

[2] = NFAT Signaling Pathway (AID 444); conditions: Jurkat NFAT-bla M1, carbachol, beta-lactamase ratio, 5 h;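 further: carbachol stimulus at about its EC50 of 1 µM final; on the % scale 0 is the no-effect control and ±100 the full control effect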
Procedure, shortened: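 Read-out: CCF4 FRET ratio (460 nm/530 nm) after 1 h RT dye loading, used for %activity and AC50 from titration series. Cells: Jurkat NFAT-β-lactamase/M1 line, treated with compound plus 1 uM carbachol for 5 h, 37 °C.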

[3] = Stat Signaling Pathway (AID 446); conditions: ME-180 SIE beta-lactamase reporter, IL-6 stimulated, 5 h;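 further: ME-180 cervical cancer cells given 40 pM IL-6 alongside compound; SIE-controlled beta-lactamase reporter measured as 460/530 nm FRET emission ratio; on the % scale 0 is the no-effect control and ±100 the full control effect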
Procedure, shortened: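 IL-6/STAT signaling read in ME-180 cells via an SIE beta-lactamase reporter. Stimulus was 40 pM IL-6 (its AC50) for 5 hrs, so both activation and inhibition register.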

[4] = molecular target: Glucocorticoid receptor (Homo sapiens) (UniProt P04150); experiment: GR-EFC Redistribution (AID 451; calls by dose curve; further: potency means the concentration at half of the fitted maximal effect); conditions: CHO-K1 GR-EFC translocation, beta-gal luminescence, 2 h
Procedure, shortened: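 Translocation of GR-ED fusion to nuclear EA restores b-gal, read by luminescence after 1 h room-temperature detection. Engineered CHO-K1 biosensor cells, 1,000/well, exposed 2 h at 37 C to titrations up to 46 uM final.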

[5] = molecular target: Mitogen-activated protein kinase 10 (Mus musculus) (UniProt Q61831); experiment: JNK3 AlphaScreen Assay (AID 530); conditions: JNK3 lysate, c-Jun phosphorylation; series mostly up to 57.1 µM;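 further: kinase came from lysate of stimulated human HepG2 cells; signal reports phosphorylation of biotinylated GST-cJun 1-79 at Ser73 with 10 µM ATP; on the % scale 0 is the no-effect control and ±100 the full control effect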
Procedure, shortened: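 Room-temperature AlphaScreen kinase assay; pre-activated HepG2 lysate as JNK3 source, biotin-GST-cJun(1-79) substrate, 10 uM ATP, compound 15 min preincubation.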

[6] = molecular target: Cytochrome P450 3A4 (Homo sapiens) (UniProt P08684); experiment: qHTS Assay for Activators of Cytochrome P450 3A4 (AID 885; active means well fitted curve in the direction sought with a large enough effect; an effect the other way counts as inactive or inconclusive; further: nearly all actives have a fitted effect of over 65% in size); conditions: recombinant CYP3A4, Luciferin-PPXE luminescence, 60 min; series mostly up to 57.1 µM
Procedure, shortened: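 Quantitative HTS format: compounds preincubated with 20nM human CYP3A4 and Luciferin-PPXE substrate at KM, reaction started by NADPH regeneration, stopped after 60 min, luciferase luminescence read 20 min later.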

[7] = qHTS Assay for Lipid Storage Modulators (AID 1519; calls by dose curve); conditions: Drosophila S3 cells, BODIPY lipid droplet/cell ratio, laser cytometry, cells loaded with oleic acid
Procedure, shortened: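 Cells seeded at 5,000 per well were treated with compounds over a concentration series and loaded with oleic acid (400 uM, as added). Lipid droplet fluorescence (488 nm excitation, 500-530 nm channel) was read by laser-scanning cytometry and normalized to 20 uM Triacsin C.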

[8] = AP1 Signaling Pathway (AID 357); conditions: ME-180 (cervical carcinoma) AP-1-bla reporter, EGF-induced, beta-lactamase ratio, 5 h;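 further: ME-180 reporter cells stimulated with EGF at its EC50 level; on the % scale 0 is the no-effect control and ±100 the full control effect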
Procedure, shortened: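 AP-1-bla ME-180 cells, Opti-MEM + 0.5% dialyzed FBS, plated overnight 37 °C. Cpd titration + EC50 EGF, 5 h 37 °C. CCF4 2.5 h RT; ex 405, em 460/530 ratio → %activity, AC50.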

[9] = molecular target: Cytochrome P450 1A2 (Homo sapiens) (UniProt P05177); experiment: p450-cyp1a2 (AID 410; calls by dose curve; further: potency means the concentration at half of the fitted maximal effect;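 on activity change, negative = inhibition: -100% = full effect of reference inhibitor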); conditions: recombinant CYP1A2, luciferin-ME demethylation, luminescence; series mostly up to 57 µM
Procedure, shortened: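 Inhibition was calculated relative to 57 uM furafylline (full inhibition). The reaction used human CYP1A2 at 20nM with Luciferin-ME at its Km, 100uM, driven by an NADPH-regenerating system for 60 min at room temperature.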

[10] = molecular target: 3',5'-cyclic-AMP phosphodiesterase 4B (Homo sapiens) (UniProt Q07343); experiment: qHTS Assay for Inhibitors of PDE-IV (AID 607; active means well fitted activation curve with a large enough effect in the main read-out, with a control signal flat, not every such curve was filed as active; further: % of control where 0% means no effect); conditions: HEK293 ACTOne CNG channel cells, membrane potential fluorescence; series mostly up to 22.9 µM
Procedure, shortened: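 Live HEK293 cells with a modified cyclic nucleotide-gated (CNG) channel report intracellular cAMP via membrane-potential dye fluorescence (ex 535/em 590 nm). Endogenous PDE-IV was targeted. Compounds were tested at up to 22.9 uM final; RO 20-1724 100 uM served as control.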

[11] = molecular target: Guanine nucleotide-binding protein G(i) subunit alpha-1 (Homo sapiens) (UniProt P63096); experiment: qHTS Assay for Inhibitors of RGS12 GoLoco Motif Activity (Green Fluorophore) (AID 879; active means well fitted curve in the direction sought with a large enough effect; an effect the other way counts as inactive or inconclusive;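 further: 0% = labeled peptide with Gαi1 and full inhibition = labeled peptide alone without protein; negative values mean loss of peptide binding seen as reduced polarization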); conditions: Galphai1/FITC-RGS12 GoLoco peptide, fluorescence polarization; series mostly up to 57.1 µM
Procedure, shortened: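 Fluorescence polarization assay: 50 nM Gαi1 with 10 nM FITC-labeled RGS12 GoLoco peptide in 10 mM Tris pH 7.5, 150 mM NaCl, 0.1 mM GDP, 0.05% NP40, 10 min at room temperature with compound.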

[12] = Confirmation and Secondary Assay for Modulators of Hemoglobin Beta Chain Splicing at IVS2 654 locus (AID 910; active means well fitted curve in the direction sought with a large enough effect; an effect the other way counts as inactive or inconclusive;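 further: HeLa cells stably carrying EGFP split by mutant beta-globin IVS2-654 intron; per-well total GFP intensity by laser scanning cytometry after 2-day treatment; % of control where 0% means no effect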); conditions: HeLa EGFP-654 splicing reporter, GFP fluorescence, 48 h; series mostly up to 38.3 µM
Procedure, shortened: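 Readout: per-well total peak green fluorescence (488 nm ex, 500–520 nm em) from objects 5–250 µm, reflecting correct splicing of an EGFP-654 reporter. Compounds were applied for 2 days at 37 °C to overnight-plated HeLa EGFP-654 cells; controls were DMSO and 500 nM IVS2-654 PNA.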

[13] = Confirmation and Secondary Assay for Modulators of Hemoglobin Beta Chain Splicing at IVS2 705 locus (AID 930; active means well fitted curve in the direction sought with a large enough effect; an effect the other way counts as inactive or inconclusive;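 further: HeLa cells stably expressing the EGFP-705 splicing reporter; GFP fluorescence per well restored by corrected splicing of the IVS2-705 intron in EGFP; % of control where 0% means no effect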); conditions: HeLa EGFP-705 splicing reporter, GFP fluorescence, 48 h; series mostly up to 38.3 µM
Procedure, shortened: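 HeLa IVS2-705 EGFP reporter cells, 500/well, compound 2 d at 37C; correct splicing yields fluorescent EGFP. Control: 500 nM antisense PNA. Read-out: total peak GFP intensity.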

[14] = molecular target: Pyruvate kinase (Leishmania mexicana) (UniProt Q27686); experiment: qHTS Validation Assay for Inhibitors of Leishmania Mexicana Pyruvate Kinase (AID 945; active means well fitted curve in the direction sought with a large enough effect; an effect the other way counts as inactive or inconclusive;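 further: 0% = DMSO only neutral control wells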); conditions: purified L. mexicana pyruvate kinase, enzyme activity, E451W mutant enzyme; series mostly up to 57.5 µM
Procedure, shortened: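 Eight-point qHTS titrations; enzyme 0.2 nM LmPYK (E451W mutant); substrates 0.5 mM PEP, 0.1 mM ADP; 7 mM MgCl2; 1 h room temperature; PKLight luminescence normalized to neutral control.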

[15] = molecular target: Alpha-galactosidase A (Homo sapiens) (UniProt P06280); experiment: Counterscreen for Glucocerebrosidase Inhibitors: qHTS Assay for Human alpha-Galactosidase at pH 4.5 (AID 992; active means well fitted curve in the direction sought with a large enough effect; an effect the other way counts as inactive or inconclusive; further: 0% is about no effect); conditions: purified enzyme, fluorogenic substrate; series mostly up to 76.9 µM
Procedure, shortened: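 Read-out is 4-methylumbelliferone fluorescence (365 nm excitation, 440 nm emission) after a pH 10 NaOH/glycine stop. Reactions held 2 nM enzyme and 80 uM substrate at pH 4.5 for 20 min at room temperature.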

[16] = molecular target: alpha-glucosidase (Oryza sativa, rice) (UniProt Q653V4); experiment: Counterscreen for Glucocerebrosidase Inhibitors: qHTS Assay for Rice alpha-Glucosidase at pH 5.0 (AID 997; active means well fitted curve in the direction sought with a large enough effect; an effect the other way counts as inactive or inconclusive;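 further: 0% = full activity with enzyme and -100% = basal without enzyme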); conditions: rice alpha-glucosidase enzyme activity; series mostly up to 76.9 µM
Procedure, shortened: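 Rice alpha-glucosidase (4 nM final) with 400 uM 4-methylumbelliferyl-alpha-D-glucopyranoside in citrate buffer pH 5.0, 20 min at room temperature, stopped at pH 10; fluorescence 365/440 nm, compounds 0.7 nM–77 uM, AC50 from Hill fits.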

[17] = molecular target: Ubiquitin carboxyl-terminal hydrolase 1 (Homo sapiens) (UniProt O94782); experiment: Inhibitors of USP1/UAF1: Pilot qHTS (AID 504865; active means well fitted curve in the direction sought with a large enough effect; an effect the other way counts as inactive or inconclusive;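 further: rhodamine fluorescence freed from ubiquitin-rhodamine substrate followed over time; top concentration of the series differs between compounds; on the % scale 0 is the no-effect control and ±100 the full control effect; nearly all actives have a fitted effect of over 35% in size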); conditions: purified USP1/UAF1, Ub-rhodamine cleavage fluorescence; series mostly up to 54.9 µM
Procedure, shortened: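 USP1/UAF1 complex (1nM) preincubated with compound 15 min at room temperature, then Ub-Rho substrate (150nM final) added. Fluorescence read kinetically at 480/540 nm, 6 reads every 60 seconds. Buffer: 50mM HEPES pH 7.8, 0.5mM EDTA, 0.1 mg/ml BSA, 1mM TCEP, 0.01% Tween-20.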

[18] = molecular target: Glucocorticoid receptor (Homo sapiens) (UniProt P04150); experiment: GR-GFP Redistribution (AID 450;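 active means compounds whose dose series gives a full or clear partial fitted curve of increased nuclear translocation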; further: potency means the concentration at half of the fitted maximal effect); conditions: U2OS GR-GFP nuclear translocation, laser cytometry, 2 h
[19] = molecular target: Cytochrome P450 3A4 (Homo sapiens) (UniProt P08684); experiment: qHTS Assay for Inhibitors and Substrates of Cytochrome P450 3A4 (AID 884; active means well fitted curve in the direction sought with a large enough effect; an effect the other way counts as inactive or inconclusive; further: potency means the concentration at half of the fitted maximal effect; nearly all actives have a fitted effect of over 50% in size); conditions: recombinant CYP3A4, Luciferin-PPXE luminescence; series mostly up to 57.1 µM
Procedure, shortened: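 20 nM human CYP3A4 with 25 uM Luciferin-PPXE (at KM) in 200 mM KPO4, preincubated 10 min with compound; NADPH regeneration started a 60 min RT reaction. Luciferin detected by luminescence, normalized to 57 uM ketoconazole as full inhibition.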

[20] = qHTS profiling for inhibitors of Plasmodium falciparum proliferation (AID 504749; active means well fitted curve in the direction sought with a large enough effect; an effect the other way counts as inactive or inconclusive;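 further: 0% = DMSO vehicle and full inhibition = artemisinin control; nearly all actives have a fitted effect of over 60% in size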); conditions: P. falciparum in erythrocytes, SYBR Green DNA, 72 h, at 28.7 µM (top of the series)
Procedure, shortened: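 Three-day growth assay of blood-stage parasites in erythrocytes (0.3% parasitemia, 2.5% hematocrit) at 37 C, 5% CO2, quantified by SYBR Green DNA staining after overnight detergent lysis.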

[21] = at 7.69 µM (top of the series) unless noted
[22] = measured here: cell count channel max response
[23] = measured here: lipid channel max response

Chain of Glucocorticoid receptor (Homo sapiens) (P04150 whole entry, looked up, the tested form may be a part): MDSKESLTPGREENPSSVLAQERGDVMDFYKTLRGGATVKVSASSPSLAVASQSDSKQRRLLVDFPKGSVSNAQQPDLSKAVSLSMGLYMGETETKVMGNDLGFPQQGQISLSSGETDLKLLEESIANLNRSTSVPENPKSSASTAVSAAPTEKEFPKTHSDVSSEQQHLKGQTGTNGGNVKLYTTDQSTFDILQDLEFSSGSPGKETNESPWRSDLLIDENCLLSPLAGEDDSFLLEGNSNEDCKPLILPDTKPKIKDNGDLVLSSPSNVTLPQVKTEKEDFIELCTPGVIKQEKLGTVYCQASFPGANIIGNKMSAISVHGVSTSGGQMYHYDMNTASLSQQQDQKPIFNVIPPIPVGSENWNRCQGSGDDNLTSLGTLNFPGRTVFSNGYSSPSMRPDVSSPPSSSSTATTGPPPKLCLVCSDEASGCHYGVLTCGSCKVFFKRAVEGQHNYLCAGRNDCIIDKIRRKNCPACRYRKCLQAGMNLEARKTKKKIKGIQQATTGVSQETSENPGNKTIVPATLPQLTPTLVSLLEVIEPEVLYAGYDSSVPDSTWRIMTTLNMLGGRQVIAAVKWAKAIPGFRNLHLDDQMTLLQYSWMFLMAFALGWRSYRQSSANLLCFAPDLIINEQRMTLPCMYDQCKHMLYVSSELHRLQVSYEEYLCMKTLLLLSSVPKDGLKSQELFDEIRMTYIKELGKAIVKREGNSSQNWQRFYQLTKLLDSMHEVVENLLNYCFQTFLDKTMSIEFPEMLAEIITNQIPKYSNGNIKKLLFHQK
Chain of Guanine nucleotide-binding protein G(i) subunit alpha-1 (Homo sapiens) (P63096 whole entry, looked up): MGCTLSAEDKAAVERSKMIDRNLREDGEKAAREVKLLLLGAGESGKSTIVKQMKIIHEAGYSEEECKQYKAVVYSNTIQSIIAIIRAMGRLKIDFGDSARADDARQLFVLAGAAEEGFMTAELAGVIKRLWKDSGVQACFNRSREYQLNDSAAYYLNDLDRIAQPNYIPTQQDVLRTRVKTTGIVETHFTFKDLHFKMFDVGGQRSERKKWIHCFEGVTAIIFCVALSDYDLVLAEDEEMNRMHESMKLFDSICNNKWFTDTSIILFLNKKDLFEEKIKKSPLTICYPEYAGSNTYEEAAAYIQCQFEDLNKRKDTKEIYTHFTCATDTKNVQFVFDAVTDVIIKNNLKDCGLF
Chain of Cytochrome P450 3A4 (Homo sapiens) (P08684 whole entry, looked up): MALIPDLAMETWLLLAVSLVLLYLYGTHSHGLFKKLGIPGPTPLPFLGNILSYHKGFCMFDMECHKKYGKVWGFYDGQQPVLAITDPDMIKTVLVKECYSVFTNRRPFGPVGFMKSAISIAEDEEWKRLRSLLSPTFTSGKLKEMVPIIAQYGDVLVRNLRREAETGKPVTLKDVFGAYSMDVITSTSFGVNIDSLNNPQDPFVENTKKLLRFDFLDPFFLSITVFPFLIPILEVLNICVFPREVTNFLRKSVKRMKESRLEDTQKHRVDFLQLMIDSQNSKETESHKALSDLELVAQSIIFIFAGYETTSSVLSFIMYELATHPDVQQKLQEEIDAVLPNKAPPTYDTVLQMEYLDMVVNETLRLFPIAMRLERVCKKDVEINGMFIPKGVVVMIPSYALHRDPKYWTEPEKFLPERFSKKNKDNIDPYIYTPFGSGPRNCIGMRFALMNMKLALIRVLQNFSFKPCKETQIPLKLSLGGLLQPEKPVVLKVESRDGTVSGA
Chain of Alpha-galactosidase A (Homo sapiens) (P06280 whole entry, looked up): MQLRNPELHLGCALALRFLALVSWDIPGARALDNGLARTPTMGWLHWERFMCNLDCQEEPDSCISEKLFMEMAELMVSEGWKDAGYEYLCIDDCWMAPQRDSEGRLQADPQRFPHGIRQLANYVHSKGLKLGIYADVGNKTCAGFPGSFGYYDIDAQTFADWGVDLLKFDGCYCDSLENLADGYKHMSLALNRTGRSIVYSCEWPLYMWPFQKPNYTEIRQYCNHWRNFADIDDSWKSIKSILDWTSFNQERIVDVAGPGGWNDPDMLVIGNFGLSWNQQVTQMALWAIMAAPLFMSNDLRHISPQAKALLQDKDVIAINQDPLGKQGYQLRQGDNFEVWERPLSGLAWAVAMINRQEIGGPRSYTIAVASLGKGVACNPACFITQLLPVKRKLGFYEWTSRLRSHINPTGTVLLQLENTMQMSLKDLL
Chain of Cytochrome P450 1A2 (Homo sapiens) (P05177 whole entry, looked up): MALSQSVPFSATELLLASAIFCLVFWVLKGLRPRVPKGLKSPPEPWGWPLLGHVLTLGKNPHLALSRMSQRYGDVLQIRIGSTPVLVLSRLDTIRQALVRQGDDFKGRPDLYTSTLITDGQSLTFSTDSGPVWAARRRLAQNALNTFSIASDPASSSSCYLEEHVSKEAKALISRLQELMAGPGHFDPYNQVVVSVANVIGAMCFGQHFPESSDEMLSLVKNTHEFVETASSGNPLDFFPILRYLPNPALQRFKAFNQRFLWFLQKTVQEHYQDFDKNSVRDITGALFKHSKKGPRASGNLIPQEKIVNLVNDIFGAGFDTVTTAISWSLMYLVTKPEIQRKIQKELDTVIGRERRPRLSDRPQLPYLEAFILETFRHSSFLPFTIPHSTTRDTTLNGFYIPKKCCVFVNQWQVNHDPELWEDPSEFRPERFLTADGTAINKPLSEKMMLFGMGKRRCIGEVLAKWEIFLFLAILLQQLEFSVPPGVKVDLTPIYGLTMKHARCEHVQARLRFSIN
Chain of Pyruvate kinase (Leishmania mexicana) (Q27686 2-499 E452W): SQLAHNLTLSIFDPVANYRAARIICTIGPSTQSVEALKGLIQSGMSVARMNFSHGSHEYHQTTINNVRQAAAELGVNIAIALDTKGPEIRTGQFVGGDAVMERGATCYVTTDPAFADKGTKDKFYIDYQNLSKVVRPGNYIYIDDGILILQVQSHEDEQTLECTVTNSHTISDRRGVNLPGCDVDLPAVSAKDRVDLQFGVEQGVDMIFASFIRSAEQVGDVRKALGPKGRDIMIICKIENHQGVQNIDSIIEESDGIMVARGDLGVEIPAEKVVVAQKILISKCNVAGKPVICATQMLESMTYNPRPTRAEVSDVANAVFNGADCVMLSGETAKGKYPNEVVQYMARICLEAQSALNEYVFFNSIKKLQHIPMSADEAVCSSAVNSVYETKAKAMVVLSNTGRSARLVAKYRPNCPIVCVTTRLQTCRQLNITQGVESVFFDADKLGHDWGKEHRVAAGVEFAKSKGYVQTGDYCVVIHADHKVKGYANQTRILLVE
Chain of 3',5'-cyclic-AMP phosphodiesterase 4B (Homo sapiens) (Q07343 whole entry, looked up): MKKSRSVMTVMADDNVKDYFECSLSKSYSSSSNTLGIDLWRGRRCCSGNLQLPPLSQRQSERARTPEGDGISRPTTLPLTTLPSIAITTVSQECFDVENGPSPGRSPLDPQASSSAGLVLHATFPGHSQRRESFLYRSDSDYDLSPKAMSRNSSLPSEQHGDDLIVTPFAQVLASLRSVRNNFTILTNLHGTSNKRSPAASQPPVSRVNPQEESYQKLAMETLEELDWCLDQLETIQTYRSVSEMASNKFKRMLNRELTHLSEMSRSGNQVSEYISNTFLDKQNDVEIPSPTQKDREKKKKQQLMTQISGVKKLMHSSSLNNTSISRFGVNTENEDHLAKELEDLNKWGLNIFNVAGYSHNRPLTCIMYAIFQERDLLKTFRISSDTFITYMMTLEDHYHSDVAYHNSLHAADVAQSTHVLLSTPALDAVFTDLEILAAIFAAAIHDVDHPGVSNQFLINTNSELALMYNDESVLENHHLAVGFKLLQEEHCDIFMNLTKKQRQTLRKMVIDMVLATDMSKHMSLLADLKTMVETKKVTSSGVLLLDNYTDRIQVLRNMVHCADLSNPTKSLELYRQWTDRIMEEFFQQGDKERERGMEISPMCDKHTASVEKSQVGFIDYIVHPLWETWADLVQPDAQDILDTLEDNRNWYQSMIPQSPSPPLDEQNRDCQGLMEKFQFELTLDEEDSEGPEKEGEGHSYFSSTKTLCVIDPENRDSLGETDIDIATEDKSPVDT
Chain of Ubiquitin carboxyl-terminal hydrolase 1 (Homo sapiens) (O94782 whole entry, looked up): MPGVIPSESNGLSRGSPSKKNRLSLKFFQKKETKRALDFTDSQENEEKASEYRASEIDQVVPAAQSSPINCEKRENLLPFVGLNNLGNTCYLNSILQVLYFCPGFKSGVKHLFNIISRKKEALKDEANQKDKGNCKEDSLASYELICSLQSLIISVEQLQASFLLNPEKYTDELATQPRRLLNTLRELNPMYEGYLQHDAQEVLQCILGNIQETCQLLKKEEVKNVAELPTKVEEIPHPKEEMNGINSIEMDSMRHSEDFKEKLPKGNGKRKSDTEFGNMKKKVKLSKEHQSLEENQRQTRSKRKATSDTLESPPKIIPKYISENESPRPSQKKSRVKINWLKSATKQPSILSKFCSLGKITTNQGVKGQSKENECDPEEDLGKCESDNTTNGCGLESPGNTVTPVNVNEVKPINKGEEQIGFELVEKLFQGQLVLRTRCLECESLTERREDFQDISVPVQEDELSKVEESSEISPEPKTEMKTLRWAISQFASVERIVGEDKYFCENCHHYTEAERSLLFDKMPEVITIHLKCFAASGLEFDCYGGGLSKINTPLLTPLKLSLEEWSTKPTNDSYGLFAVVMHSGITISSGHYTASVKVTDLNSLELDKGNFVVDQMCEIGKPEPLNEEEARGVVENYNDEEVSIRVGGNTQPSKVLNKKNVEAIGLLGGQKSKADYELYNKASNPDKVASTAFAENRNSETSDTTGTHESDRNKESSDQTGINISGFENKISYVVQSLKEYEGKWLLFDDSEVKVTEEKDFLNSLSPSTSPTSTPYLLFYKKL

COc1ccccc1CN1CC[C@@]2(CCCN(C(=O)c3ccco3)C2)C1
8.6%: max response [7, 23]
4.46%: max response [7, 22]
inactive: Potency [1] > 11.4 µM | activity change, negative = inhibition [2, 21] -21.8% | activity, negative = inhibition [3, 21] -8.66% | Potency [4] > 46 µM | Potency [5] | Potency [6] | activity change, negative = inhibition ([7]; at 57.5 µM (top of the series)) 1.52%

C[C@@](N)(Cc1ccc(O)c(O)c1)C(=O)O
-7.65%: max response [7, 23]
inactive: activity change, negative = inhibition ([8]; at 17.2 µM (top of the series)) 0.401% | activity change, negative = inhibition ([8]; at 38 µM (top of the series)) 5.17% and -4.03% | Potency [9] | activity change, negative = inhibition ([2]; at 17.2 µM (top of the series)) -8.05% | activity change, negative = inhibition ([2]; at 38 µM (top of the series)) 7.56% and -10% | activity, negative = inhibition ([3]; at 17.2 µM (top of the series)) 0.151% | activity, negative = inhibition ([3]; at 38 µM (top of the series)) -17.9% and -0.208% | Potency [5] | Potency [10] | Potency [11] | Potency [6] | Potency [12] | outcome [13] | outcome [14] | outcome [15] | outcome [16] | activity change, negative = inhibition ([7]; at 25.7 µM (top of the series)) -1.42% | Potency [17]
6.8%: max response [7, 22]

c1ccc(Nc2ncnc3ccc(-c4ccc5c(c4)OCO5)cc23)cc1
-7.25%: max response [7, 23]
active: Potency [9] 251 nM | Potency [19] 2.51 µM
inactive: Potency [1] > 11.4 µM | activity, negative = inhibition [3, 21] 8.5% | Potency [18] > 46 µM | Potency [4] > 46 µM | Potency [5] | Potency [6] | outcome [13] | activity change, negative = inhibition ([7]; at 57.5 µM (top of the series)) 5.31%
-12.2%: max response [7, 22]

C[C@@H]1COc2c(N3CCN(C)CC3)c(F)cc3c(=O)c(C(=O)O)cn1c23
-7.85%: max response [7, 22]
inactive: activity change, negative = inhibition ([8]; at 17.2 µM (top of the series)) -1.23% | activity change, negative = inhibition ([8]; at 38 µM (top of the series)) 11.6% | Potency [9] | activity change, negative = inhibition ([2]; at 17.2 µM (top of the series)) -4.07% | activity change, negative = inhibition ([2]; at 38 µM (top of the series)) 4.93% | activity, negative = inhibition ([3]; at 17.2 µM (top of the series)) 4.46% | activity, negative = inhibition ([3]; at 38 µM (top of the series)) -5.77% | Potency [5] | Potency [10] | Potency [11] | outcome [14] | outcome [15] | outcome [16] | activity change, negative = inhibition ([7]; at 25.7 µM (top of the series)) -0.7% | activity, negative = inhibition ([20]; parasite line A) 3.1% | activity, negative = inhibition ([20]; parasite line B) 11.1%
-10.5%: max response [7, 23]

COc1cc(=O)n(C)c2c(OC[C@@H](O)C(C)(C)O)cccc12
active: Potency [9] 20 µM and 12.6 µM
-7.54%: max response [7, 22]
-18.8%: max response [7, 23]
inactive: activity change, negative = inhibition ([8]; at 17.2 µM (top of the series)) 11.5% | activity change, negative = inhibition ([8]; at 38 µM (top of the series)) 3.48% | activity change, negative = inhibition ([2]; at 17.2 µM (top of the series)) 1.64% | activity change, negative = inhibition ([2]; at 38 µM (top of the series)) 5.18% | activity, negative = inhibition ([3]; at 17.2 µM (top of the series)) -4.39% | activity, negative = inhibition ([3]; at 38 µM (top of the series)) 1.34% | Potency [18] > 46 µM and > 20.6 µM | Potency [4] > 46 µM and > 20.6 µM | Potency [5] | Potency [10] | Potency [11] | Potency [6] | outcome [14] | outcome [15] | outcome [16] | activity change, negative = inhibition ([7]; at 25.7 µM (top of the series)) -2.03% | Potency [17]
